Results reported in PubChem BioAssay (NCI).
Compounds without any hit were thinned out: in the full panel of roughly 83,000, 20% have a hit.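 96-well plates, one dose, 48 hours. Percent growth reported; active if below 10.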 The source made the active and inactive calls.

The molecules below were run on MDA-MB-468 breast (assay: NCI-60 one-dose screen, 48 h (100 = growth as untreated, 0 = no growth, -100 = all killed)). Conditions: 10 µM unless noted.
With `CC1CCN(C(=O)OCc2nc3nc(Cl)nc(N4CCOCC4)c3[nH]2)CC1` the growth was -59.5% (active).
`COc1cc(Cl)cc(-c2nn(-c3cccc(NC(=O)Nc4ccc(Cl)c(C(F)(F)F)c4)c3)cc2-c2ccncc2)c1` was tested, and the growth was -14.4% (active).
For `Nc1cc2ccccc2c(O)c1O`, the growth was -3.32% (active).
For `CNCCCNCCCCNCCCN1C(=O)c2ccc3c4c(ccc(c24)C1=O)C(=O)N(CCCNCc1ccccc1OC)C3=O`, the growth was 28.6% (inactive).
`COc1ncnc2c1ncn2C/C(Br)=C(\Br)CCl` was tested, and the growth was 16.9% (inactive).
For `CS(=O)(=O)c1ccc(-c2nn(-c3ccccc3)cc2/C=N/NC(=O)c2ccncc2)cc1`, the growth was 99% (inactive).
In the case of `c1ccc(-c2cc3cc4ccccc4cn3c2)cc1`, the growth is reported as 79.8% (inactive).
In the case of `C=CCN(/C=C1/C(=O)O[C@H](COC)[C@@]2(C)C1=C(O)C(=O)C1=C2[C@H](OC(C)=O)C[C@]2(C)C(=O)CC[C@@H]12)CC=C`, the growth is reported as -32.2% (active).
In the case of `Cc1nc(C)c(C(=O)O)cc1C(=O)O`, the growth is reported as 109% (inactive).
In the case of `CN(Cc1ccccc1)c1nc(Cl)c(C2CC(c3ccc(Cl)cc3)=NN2c2cc(Cl)cc(Cl)c2)s1` (stereo not given), the growth is reported as 101% (inactive).
In the case of `O=C1c2c(Cl)c(Cl)c(Cl)c(Cl)c2C(=O)C2(Cl)CC=CCC12Cl` (stereo not given), the growth is reported as -77.2% (active).
For `O=C(O)Cc1cccc2ccccc12`, the growth was 121% (inactive).
In the case of `Nc1ncnc2c1c(-c1ccc(Oc3ccccc3)cc1)nn2C[C@@H]1SSC[C@@H]1O`, the growth is reported as -27.7% (active).
For `CCOC(=O)Nc1ccc(C(=O)/C=C/c2ccccc2)cc1`, the growth was 94% (inactive).
With `O=C(NN1C(=O)CSC1c1ccc(Cl)cc1)c1[nH]c2ccc(F)cc2c1-c1ccccc1` (stereo not given) the growth was 69.3% (inactive).
